Inconclusive results are not listed. Unmarked numbers belong to inactive results. Calls of active or inactive are those of the source. Calls come from the whole dose curve; as a rule, active = well fitted activation curve with a large enough effect in the repeat runs; inconclusive = weak or mixed curves; inactive = flat fitted curve, though single readings scatter.
Assay: A CellTox Green Cytotoxicity Assay to monitor cytotoxicity in HEK293 cells - 8 hour (AID 1224884); note: nearly all actives have a fitted effect of over 35% in size
Conditions: CellTox Green fluorescence; series mostly up to 76.8 µM; cytotoxicity increase: at the top concentration
From the text: National Center for Advancing Translational Sciences [NCATS]
NIH Chemical Genomics Center [NCGC]
U.S. Environmental Protection Agency [EPA]
National Institutes of Environmental Health Sciences [NIEHS]
National Toxicology Program [NTP]
Cell-based models are critical for drug discovery. Determining the natural cytotoxic effects resulting from test compounds is an essential research activity. A CellTox Green Cytotoxicity Assay to monitor cytotoxicity in real time of continues cell culture during 40 hours of the compound treatment was used to screen Tox21 10K library compounds in Hek293 cells. CellTox Green Cytotoxicity Assay is a nonlytic, homogeneous, biofluorescent method to measure cytotoxicity in cell culture after experimental manipulation. The assay system uses a proprietary asymmetric cyanine dye that is excluded from viable cells but preferentially stains the dead cell's DNA. […] Viable cells produce no appreciable increases in fluorescence. Therefore, the fluorescence signal produced by the binding interaction with dead cell DNA is proportional to cytotoxicity.
The mixture of Hek293 cell suspension and reagents were dispensed at 600cells/6 ul/well in 1536-well tissue culture treated black solid bottom plates using a Multidrop dispenser. After the assay plates were incubated at a 37 C/5% CO2 incubator for 5 hours, 23 nL of compounds dissolved in DMSO, positive and negative controls was transferred to the assay plate by a pintool work station. The plates were incubated at 37 C for 40 hours. The fluorescence intensity were measured at 0h, 8h, 16h, 24h, 32h and 40h time points using ViewLux plate reader during compound treatment.
% is set by controls: 0 for no effect and ±100 for the full control effect; potency is the fitted concentration of half-maximal effect.

Structure (SMILES)	cytotoxicity increase	Potency
BrC(Br)C(Br)Br	7.6%	
CCN(CC)C(=O)N1CCN(C)CC1	-8.34% [at 35.3 µM]	
COc1ccc(-c2cc(C(F)F)nn2-c2ccc(S(N)(=O)=O)cc2)cc1F	-0.524% [at 35.3 µM]	
C=Cc1ccc(OC(C)=O)cc1	29.4%	
CCSC(=O)N(CC)CC	-0.314%	
Nc1ccc(N=Nc2ccc(N)cc2)cc1	-9.85% [at 35.3 µM]	
CN1C(CSCC(F)(F)F)Nc2cc(Cl)c(S(N)(=O)=O)cc2S1(=O)=O (stereo not given)	-8.63% [at 35.3 µM]	
COc1cc(C(C)=O)ccc1OCCCN1CCC(c2noc3cc(F)ccc23)CC1	0.804% [at 35.3 µM]	
Cc1cc(CCC(=O)OCCOCCOCCOC(=O)CCc2cc(C)c(O)c(C(C)(C)C)c2)cc(C(C)(C)C)c1O	1.11%	
CC(C)(O)CCc1ccccc1	1.25%	
CC(O)Cn1cnc2c1c(=O)n(C)c(=O)n2C (stereo not given)	3.04% [at 35.3 µM]	
O=C1OC(=O)c2c(Br)c(Br)c(Br)c(Br)c21	-1.09%	
CCCCCCCCCCCCCCCCCC(=O)OCC(CC)CCCC (stereo not given)	-6.57%	
Nc1ccc(S(=O)(=O)NCc2ccccc2)cc1	-14.4% [at 35.3 µM]	
O=C(NC(Cc1cc(=O)[nH]c2ccccc12)C(=O)O)c1ccc(Cl)cc1 (stereo not given)	-16% [at 35.3 µM]	
CNC1CCCN(c2c(F)cc3c(=O)c(C(=O)O)cn(C4CC4)c3c2OC)C1 (stereo not given)	-13.7% [at 35.3 µM]	
[Cl][Nd]([Cl])[Cl]	-16.4%	
C1CCCCC1	-12.3%	
Cc1cccc2sc(N)nc12	-1.57%	
CCC(Cl)CC(Cl)C(Cl)C(Cl)C(Cl)C(C)Cl (stereo not given)	24.2% [at 15.8 µM]	

Structure (SMILES)	cytotoxicity increase	Potency
CSCC[C@H](NC(=O)[C@H](Cc1c[nH]c2ccccc12)NC(=O)CCNC(=O)OC(C)(C)C)C(=O)N[C@@H](CC(=O)O)C(=O)N[C@@H](Cc1ccccc1)C(N)=O	-0.32% [at 35.3 µM]	
CC[C@@H](CO)NCCN[C@@H](CC)CO	-4.96% [at 35.3 µM]	
CCC(C)(C)C(=O)O	16.7%	
CC(=O)N[C@@H](Cc1ccc(O)cc1)C(=O)O	-3.33% [at 35.3 µM]	
CCC(=O)OCc1ccc(OC)cc1	-7.93%	
CC1=CC[C@@H]2C[C@H]1C2(C)C	0.245% [at 15.8 µM]	
CC1CCC(C(C)CS)CC1S (stereo not given)		49 µM (active)
CCc1ccc(C)cc1	-2.68%	
O=C(O)CO	-1.06%	
O=C(NS(=O)(=O)/C=C/c1ccccc1)c1ccc(F)cc1Cl	0.719%	
CCCCCCCCCCCCCC(=O)OCC(O)CO (stereo not given)	-11.9%	
Cc1ccc(Cl)cc1N	3.04%	
CC1CCCO1 (stereo not given)	-4.55%	
CC(CO)(CO)C(=O)O	-1.17%	
CC(C)c1ccc(C(=O)N=C(N)N)cc1S(C)(=O)=O	-2.68% [at 35.3 µM]	
CCOCCC(=O)OCC	-11.1%	
CC(=O)OCC(C)C	1.29%	
CCCc1nc2c(C)cc(-c3nc4ccccc4n3C)cc2n1Cc1ccc(-c2ccccc2C(=O)O)cc1	1.42% [at 35.3 µM]	
CC1C(C)(C)C2=C(C(=O)CCC2)C1(C)C (stereo not given)	-1.42%	
CSSc1ccoc1C	-9.31%	

— PubChem BioAssay (Tox21)
